C diff growth: inhibitors of Clostridium difficile growth; AID 1259249; 86,000 compounds, 0.25% hits; growth activity, negative = inhibition, % at 16 µg/mL (by protocol); Clostridium difficile clinical isolate growth, OD600, 24 h; stronger effect = lower value;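 active = mean growth activity at or below -80% and every replicate also at or below -80%; inconclusive = mean at or below -80% but some replicate above -80%; inactive = mean growth activity above -80%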;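 note: 0% = DMSO wells and -100% = levofloxacin 16 µg/mL wells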
Pf Dd2 growth: blocks growth of Plasmodium falciparum Dd2 parasites | P. falciparum Dd2 growth, SYBR Green, 72 h; stronger effect = lower value | activity change, % at 10 µM | 94,000 compounds, 2.3% hits; in the data active = activity change below about -80%; inconclusive = no clear call, values can overlap the other calls
T cruzi growth-1: T. cruzi proliferation inhibition; 77,000 compounds, 5.9% hits; T. cruzi beta-gal in NIH3T3, GalScreen luminescence, 90 h; inhibition, % at 8.34 µM;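 active = mean inhibition above about 93%, with at least 55% of replicates each passing it, limit read from the data, passing the limit was not always enough; inconclusive = only one of those two conditions holds; inactive = neither condition holds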
T cruzi growth-2: blocks T. cruzi growth in NIH3T3 host cells. shares compounds with T cruzi growth-1. T. cruzi beta-gal in NIH3T3, GalScreen luminescence, 90 h. inhibition, % at 8.35 µM. 5,600 compounds, 72% hits;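 active = mean replicate inhibition above about 95% and at least 55% of replicates individually reaching it, limit read from the data; inconclusive = only one of the two criteria is met; inactive = neither criterion is met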
T cruzi growth-3: inhibitors of T. cruzi proliferation. shares compounds with T cruzi growth-1. T. cruzi beta-gal in NIH3T3, GalScreen luminescence, 90 h. inhibition, % at 2.09 µM. 5,600 compounds, 21% hits. AID 651740;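 active = mean inhibition above about 95%, with at least 55% of replicates also reaching it, limit read from the data; inconclusive = meets just one of the two conditions; inactive = meets neither condition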;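 note: plate controls were neutral control median for no effect and positive control median for full effect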
3T3 cytotox: kills mouse NIH/3T3 fibroblasts; NIH/3T3 viability, CellTiter-Glo ATP luminescence, 90 h; AID 651742; shares compounds with T cruzi growth-1; 5,600 compounds, 14% hits; cytotoxicity (signal decrease), % at 8.35 µM;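 active = mean signal decrease across replicates above about 35% based on untreated-well scatter, with enough replicates individually passing, limit read from the data; inconclusive = no rule stated though some were filed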;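 note: 0% = median of neutral control wells and 100% = median of positive control wells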
3T3 cytotox 2: NIH/3T3 (mouse) viability loss. shares compounds with T cruzi growth-1. NIH/3T3 viability, CellTiter-Glo ATP luminescence, 90 h. inhibition, % at 24.9 µM. 5,600 compounds, 56% hits;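 active = mean loss of cell viability signal at or above a set limit, and enough replicates individually reaching it; inconclusive = meets only the mean limit or only the replicate share; inactive = meets neither condition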;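 note: 0% = median of neutral control wells and 100% = median of positive control wells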
The depositor's hits bear a star; ? = inconclusive; · = no result given. Most compounds without a hit are left out; they make up all but 6.7% or so of the library.

SMILES	C diff growth	Pf Dd2 growth	T cruzi growth-1	T cruzi growth-2	T cruzi growth-3	3T3 cytotox	3T3 cytotox 2
CCC(=O)N1C[C@H](O)COC[C@@H]2O[C@H](CC(=O)NCc3cc(F)cc(F)c3)CC[C@H]21	11	21	32	·	·	·	·
CN1c2ccc(-c3ccccc3)cc2[C@@H]2[C@@H](CCN2C(=O)Cc2ccccn2)[C@@H]1CO	-11	-32	99*	105*	58	-8	-6
Cc1ccccc1-c1ccc([C@@H]2[C@@H](CO)N3C(=O)CN(C(=O)Nc4ccc(F)cc4)C[C@@H]23)cc1	40	-61	·	·	·	·	·
C[C@H]1CCCCO[C@H](CN(C)CC2CC2)[C@@H](C)CN([C@@H](C)CO)C(=O)c2cc(NS(=O)(=O)c3ccccc3)ccc2O1	8	-18	·	·	·	·	·
COc1ccc(NC(=O)Nc2ccc3c(c2)C(=O)N([C@H](C)CO)C[C@H](C)[C@@H](CN(C)CC2CC2)OCCCC[C@@H](C)O3)cc1	5	-59	38	·	·	·	·
C[C@@H]1CN([C@@H](C)CO)C(=O)c2cc(C#Cc3cccc(F)c3)cnc2O[C@H]1CN(C)Cc1ccccn1	-9	-23	91	·	·	·	·
CCNC(=O)[C@@H]1[C@@H](CO)[C@@H]2Cn3c(ccc(-c4ccc(OC)cc4)c3=O)[C@@H]2N1Cc1ccccc1	1	-21	100*	6	-25	-13	0
C[C@@H]1CN([C@@H](C)CO)S(=O)(=O)c2ccc(/C=C/c3ccccc3)cc2O[C@H]1CN(C)C(=O)Nc1ccc(F)cc1	-9	-73	131*	99*	96*	39*	61*
COc1ccccc1NC(=O)N(C)C[C@@H]1Oc2ncc(C#CCC(C)C)cc2C(=O)N([C@H](C)CO)C[C@@H]1C	5	-10	74	·	·	·	·
C[C@@H]1CN([C@H](C)CO)C(=O)c2cc(NC(=O)Cc3ccccc3)ccc2O[C@@H]1CN(C)Cc1ccc(C(F)(F)F)cc1	0	9	34	·	·	·	·
COc1cccc(S(=O)(=O)N(C)C[C@@H]2Oc3ncc(-c4cc5ccccc5o4)cc3C(=O)N([C@H](C)CO)C[C@@H]2C)c1	2	-67	109*	104*	73	39*	16
Cc1noc(C)c1NC(=O)Nc1ccc2c(c1)C(=O)N([C@@H](C)CO)C[C@@H](C)[C@H](CN(C)Cc1ccc(C(F)(F)F)cc1)OCCCC[C@H](C)O2	11	-44	85	·	·	·	·
COc1ccccc1CNC(=O)C[C@H]1C[C@H]2c3cc(NC(=O)c4cccnc4)ccc3O[C@H]2[C@@H](CO)O1	·	4	21	·	·	·	·
COc1ccc(NC(=O)N2CCCCN3[C@H](C2)[C@@H](c2ccc(-c4ccccc4F)cc2)[C@@H]3CO)cc1	28	-6	58	·	·	·	·
C[C@@H](NC(=O)[C@H]1[C@H](CO)[C@H]2Cn3c(cccc3=O)[C@@H]1N2Cc1ccccc1)c1ccccc1	-4	3	101*	69	-27	-5	-1
COc1ccccc1C#Cc1ccc2c(c1)O[C@@H](CN(C)Cc1ccccc1)[C@@H](C)CN([C@@H](C)CO)S2(=O)=O	-1	-14	122*	104*	106*	-19	7
C[C@@H]1CCCCO[C@@H](CN(C)C(=O)Nc2ccc(C(F)(F)F)cc2)[C@@H](C)CN([C@H](C)CO)C(=O)c2cc(NC(=O)c3ccncc3)ccc2O1	3	-79	·	·	·	·	·
Cc1cccc(-c2ccc(C3[C@@H]4CN(C(=O)Nc5ccccc5)C[C@H]3N4)cc2)c1 (some centres not stated)	55	-15	·	·	·	·	·
CO[C@@H]1CN(C)C(=O)c2cc(NC(=O)c3cnccn3)ccc2OC[C@H](C)N(C(C)=O)C[C@@H]1C	·	8	·	·	·	·	·
O=C(CN1CCOCC1)N1CCCCN2[C@H](CO)[C@H](c3ccc(C#Cc4ccccc4)cc3)[C@@H]2C1	-17	15	103*	106*	30	41*	67*
C[C@H](NC(=O)C[C@@H]1C=C[C@H](NC(=O)C2CCOCC2)[C@@H](CO)O1)c1ccccc1	-1	18	40	·	·	·	·
C[C@@H]1CN([C@H](C)CO)C(=O)c2c(c3ccccc3n2C)-c2ccccc2CO[C@@H]1CN(C)Cc1cccnc1	-1	?	111*	109*	53	1	51*
COc1ccc(S(=O)(=O)N(C)C[C@@H]2OCCCC[C@@H](C)Oc3ccc(NS(=O)(=O)c4ccc(Cl)cc4)cc3C(=O)N([C@@H](C)CO)C[C@H]2C)cc1	-1	-41	·	·	·	·	·
Cc1ccc(S(=O)(=O)Nc2ccc3c(c2)C(=O)N([C@@H](C)CO)C[C@@H](C)[C@@H](CN(C)C(=O)Cc2ccccc2)OCCCC[C@H](C)O3)cc1	·	-74	78	·	·	·	·
C[C@H](CO)N1C[C@H](C)[C@H](CN(C)Cc2ccc(C(F)(F)F)cc2)Oc2ccc(NC(=O)CCN3CCOCC3)cc2CC1=O	5	-2	?	-42	19	-5	3
SMILES	C diff growth	Pf Dd2 growth	T cruzi growth-1	T cruzi growth-2	T cruzi growth-3	3T3 cytotox	3T3 cytotox 2
COc1ccc(C#Cc2ccc3c(c2)[C@@H]2[C@@H](CCN2C(=O)C2CCC2)[C@@H](CO)N3)cc1	31	-75	·	·	·	·	·
Cc1cccc(-c2ccc([C@H]3[C@H](CO)N4CCCCN(S(=O)(=O)c5cccc(C)c5)C[C@@H]34)cc2)c1	21	-26	98*	91	101*	115*	106*
CCCN(C)C[C@H]1OCCCC[C@@H](C)Oc2ccc(NC(=O)CCCN(C)C)cc2C(=O)N([C@@H](C)CO)C[C@H]1C	1	-13	47	·	·	·	·
CC(C)CC#Cc1ccc2c(c1)O[C@H](CN(C)C(=O)Nc1ccccc1)[C@H](C)CN([C@H](C)CO)S2(=O)=O	23	-65	126*	100*	107*	-10	106*
COc1ccc(S(=O)(=O)N(C)C[C@H]2OCCCC[C@H](C)Oc3ccc(NS(=O)(=O)c4ccc(F)cc4)cc3C(=O)N([C@H](C)CO)C[C@H]2C)cc1	5	-80	69	·	·	·	·
CCCC(=O)Nc1ccc2c(c1)C(=O)N(C)C[C@@H](OC)[C@H](C)CN(CC1CCCC1)[C@@H](C)CO2	·	3	0	·	·	·	·
COCC(=O)N1C[C@@H](C)[C@H](OC)CN(C)C(=O)c2ccc(NC(=O)c3cnccn3)cc2OC[C@@H]1C	-9	10	·	·	·	·	·
CC(=O)N1CC2(C1)[C@H](c1ccc(-c3cccc(F)c3)cc1)[C@H](CO)N2CC1CC1	0	-14	·	·	·	·	·
CCC(=O)Nc1ccc2c(c1)C(=O)N(C)C[C@@H](OC)[C@@H](C)CN(Cc1ccccc1C(=O)O)[C@@H](C)CO2	·	12	48	·	·	·	·
Cc1ccc(S(=O)(=O)NCC[C@H]2CC[C@@H](NC(=O)c3cccnc3)[C@@H](CO)O2)cc1	3	13	-20	·	·	·	·
C[C@@H]1CN([C@@H](C)CO)C(=O)c2cc(NC(=O)Nc3ccccc3)ccc2O[C@H]1CN(C)Cc1ccc(Oc2ccccc2)cc1	10	-13	58	·	·	·	·
COc1ccc(NC(=O)N(C)C[C@@H]2Oc3ccc(NC(=O)Cc4cn(C)c5ccccc45)cc3CC(=O)N([C@@H](C)CO)C[C@@H]2C)cc1	0	-46	39	·	·	·	·
O=C(C1=C[C@@H](C2CC2)C[C@@H](OCc2ccc(CO)cc2)O1)N1CCCC1	-1	·	·	·	·	·	·
C[C@@H]1CN([C@@H](C)CO)C(=O)c2cc(NC(=O)Nc3cccc4ccccc34)ccc2O[C@@H]1CN(C)Cc1ccc2c(c1)OCO2	19	-36	14	·	·	·	·
COc1ccc(S(=O)(=O)N(C)C[C@@H]2OCCCC[C@@H](C)Oc3ccc(NC(=O)C4CCCCC4)cc3C(=O)N([C@@H](C)CO)C[C@@H]2C)cc1	-2	-80	99*	94	57	12	72*

Source: PubChem BioAssay
